# Compound activity: PubChem, several laboratories
# dFosB activator = activators of delta FosB homodimer, primary screen, biochemical, fluorescence polarization, TAMRA-CDK5 oligo, single point; purified delta FosB; percent of positive-control signal above neutral wells; activation, % at 25 µM; actives 0.99% (n = 340,000); Protein FosB (Mus musculus), P13346; AID 493131, 2011;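 active = mean activation above about 17%, with every replicate also reaching it, limit read from the data, passing the limit was not always enough; inconclusive = only one of the two conditions met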
# Rtt109 HAT inh = inhibitors of C. albicans Rtt109/Vps75 HAT, primary screen, biochemical, ThioGlo CoA-SH fluorescence, plate reader; Histone acetyltransferase RTT109 (Candida albicans (strain SC5314 / ATCC MYA-2876)), …; purified Rtt109/Vps75, 4 h; inhibition, % at 34.9 µM; actives 0.16% (n = 330,000); AID 540336, 2011;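 active = inhibition of at least 50% in every replicate; inconclusive = best replicate reaches 50% inhibition but some replicates fall short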
# SMARCA2 act = SMARCA2 (BRM) function activators, primary screen, cell-based, luminescence, high throughput | MG213 cells, MMTV-luciferase reporter, dexamethasone, overnight | activation, % at 9.1 µM | actives 1% (n = 370,000) | AID 652017, 2013; in the data active = activation above about 7.8%
# DYRK1A inh = rat Dyrk1A kinase inhibitors, primary screen, biochemical, single point, plate reader. Dual specificity tyrosine-phosphorylation-regulated kinase 1A (Rattus norvegicus), Q63470. ADP-Glo luminescence, NFATc1 peptide. inhibition, % at 12.5 µM. actives 0.43% (n = 310,000). AID 504441, 2011; in the data active = inhibition above about 50%
# esBAF inh = Bmi1 luciferase reporter increase in mESCs, primary screen, esBAF inhibitor project, mouse ES cells, Bmi1 luciferase knock-in, single point. 24 h; 100% = twice the neutral-well signal. reporter increase, % at 12.5 µM. actives 2% (n = 350,000); in the data active = activation above about 40%; inconclusive = no clear call, values can overlap the other calls;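 also: a rise in the Bmi1 reporter signal indicates esBAF inhibition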
# CDK5 p35 inh = inhibitors of human CDK5/p35 kinase, primary screen, biochemical, single concentration; Cyclin-dependent kinase 5 (Homo sapiens) + Cyclin-dependent kinase 5 activator 1 (Homo …; Recombinant CDK5/p35, ADP-Glo luminescence, 60 min; AID 488839, 2010; actives 0.01% (n = 330,000); inhibition, % at 10 µM;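 active = highest replicate inhibition of at least 50% and at least 75% of replicates reaching 50%; inconclusive = only one of the two criteria met; inactive = both criteria failed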
# Target sequence (Q00535 whole entry, looked up): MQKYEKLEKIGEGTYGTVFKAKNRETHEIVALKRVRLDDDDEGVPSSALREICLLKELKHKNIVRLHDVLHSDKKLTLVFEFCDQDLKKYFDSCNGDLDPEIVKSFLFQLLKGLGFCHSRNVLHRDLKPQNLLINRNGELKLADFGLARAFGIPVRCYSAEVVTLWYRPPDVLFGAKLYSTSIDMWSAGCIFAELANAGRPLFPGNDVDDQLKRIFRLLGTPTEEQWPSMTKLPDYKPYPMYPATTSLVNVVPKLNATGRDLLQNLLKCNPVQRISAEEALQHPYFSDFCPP
# Target sequence (Q15078 whole entry, looked up): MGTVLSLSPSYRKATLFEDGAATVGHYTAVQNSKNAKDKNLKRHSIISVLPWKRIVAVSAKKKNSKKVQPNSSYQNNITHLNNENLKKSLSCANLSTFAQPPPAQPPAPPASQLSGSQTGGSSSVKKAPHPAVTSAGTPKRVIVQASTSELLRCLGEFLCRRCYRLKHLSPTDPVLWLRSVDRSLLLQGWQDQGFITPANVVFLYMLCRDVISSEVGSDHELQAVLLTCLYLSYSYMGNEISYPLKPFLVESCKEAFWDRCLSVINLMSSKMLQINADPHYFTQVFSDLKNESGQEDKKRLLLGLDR
# Numbers stand for hits; . = inactive; ? = inconclusive; / = not tested or not shown. This is a sample that favours compounds with a hit; in the whole collection about 3.2% have one here.
SMILES,dFosB activator,Rtt109 HAT inh,SMARCA2 act,DYRK1A inh,esBAF inh,CDK5 p35 inh
C/C(=N\Nc1nccnc1Cl)c1ccc(Br)cc1,.,.,.,.,.,.
CCN(CC)S(=O)(=O)c1ccc2oc(Nc3ccccc3)nc2c1,.,.,.,.,71,.
Cc1ccc2nc(-c3cccc(Br)c3)c(CC3CCCCC3)n2c1,/,/,.,/,46,/
CC1CCN(Cc2nc(-c3ccccc3)no2)CC1,.,.,.,.,55,.
COc1ccc(C2c3[nH]c4ccccc4c3C[C@H]3C(=O)N(C4CCN(Cc5ccccc5)CC4)CC(=O)N23)c(OC)c1 (some centres undefined),21,.,.,.,.,.
O=C(Nc1ccc2c(c1)C(=O)OC2)c1ccc(Cl)cc1Cl,.,.,.,.,52.8,.
Cc1cc(NC(=O)CSc2nc(N)c(NC(=O)c3ccccc3)c(=O)[nH]2)no1,.,.,.,.,/,.
CCOCCCNC(=O)c1cc2cc3cc(OC)ccc3nc2o1,.,.,.,.,.,.
COc1ccc(C(=O)NCCC2=CCCCC2)cc1OC,.,.,.,.,50,.
CCOc1ccc(C2Nc3cccc4cccc(c34)N2)cc1OC,.,.,.,.,.,.
CC(C)(C)C(=O)Nc1ccc(C(=O)OC2CCCCC2)cc1,.,.,/,.,64,.
CN(C)C(=O)C[C@H]1C=C[C@H](NS(=O)(=O)c2ccccc2)[C@H](CO)O1,/,/,/,/,.,/
CN1C(=O)c2cc(NC(=O)c3ccc(F)c(F)c3)ccc2OC[C@@H]2O[C@@H](CC(=O)N[C@@H]3CCN(Cc4ccccc4)C3)CC[C@H]21,/,/,/,/,.,/
O=C(Nc1nccs1)c1csc2c1CCCC2,.,.,.,.,63,.
Cc1ccc(CNc2nc3ccccc3n2C)o1,.,.,.,.,42,.
N#CCc1nc(CSc2nc3ccccc3s2)cs1,.,.,.,.,62,.
C[C@@H]1CN([C@@H](C)CO)C(=O)c2c(c3ccccc3n2C)-c2ccccc2CO[C@@H]1CN(C)C(=O)Nc1ccc2c(c1)OCO2,/,/,/,/,50,/
C[C@@H]1CN([C@@H](C)CO)C(=O)c2cc(NC(=O)Nc3ccccc3)ccc2O[C@@H](C)CCCCO[C@@H]1CN(C)S(=O)(=O)c1cn(C)cn1,/,/,/,/,.,/
CCCN(C)C[C@H]1Oc2cc(C#Cc3cccc(OC)c3)ccc2S(=O)(=O)N([C@H](C)CO)C[C@H]1C,/,/,/,/,.,/
c1nc(C2CCCCC2)cc2cc3c(cc12)OCO3,.,.,.,/,51,.
Cc1ccc(NC(=O)Nc2ccc(Cl)cc2)c(Br)c1,.,.,.,.,/,.
C[C@@H]1CN([C@@H](C)CO)C(=O)c2cc(-c3ccncc3)cnc2O[C@H]1CN(C)C(=O)Cc1cccnc1,/,/,/,/,.,/
Cc1ccccc1CS(=O)(=O)c1nnc([C@H](CC(C)C)NC(=O)OC(C)(C)C)o1,.,.,.,.,.,.
COc1ccc(NC(=O)c2c(C)nn(-c3ccccc3)c2Cl)cc1,.,.,.,.,.,.
COc1ccc(-c2nnc(NC(=O)C(C)C)s2)c(OC)c1,.,.,.,.,42,.
SMILES,dFosB activator,Rtt109 HAT inh,SMARCA2 act,DYRK1A inh,esBAF inh,CDK5 p35 inh
COc1ccc(-c2nc(C#N)c(NCc3ccco3)o2)cc1,.,.,.,.,.,.
COc1ccc(C2=C(CN(C)C)C(c3ccccc3)c3ccccc3O2)cc1 (centres undefined),?,.,.,.,71,.
COc1nc(Nc2ccc(C(C)C)cc2)nc(OC)n1,.,/,.,.,57.7,.
CC(C)NC(=O)Nc1cccc2c1O[C@H](CN(C)C(=O)NC1CCCCC1)[C@H](C)CN([C@@H](C)CO)C2=O,/,/,/,/,.,/
O=[N+]([O-])c1ccc(NN=Cc2ccco2)nc1,.,.,.,.,91,.
Cc1ccc(S(=O)(=O)N[C@H]2CC[C@H](CCn3cc(-c4cccc(F)c4)nn3)O[C@@H]2CO)cc1,/,/,/,/,.,/
